Experimental findings from PubChem BioAssay are described below.

A short description of assay [1]: inhibitors of mutant huntingtin aggregation, primary screen, imaging, exon1htt(103Q)mCFP cells, high-content imaging (AID 483;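 active = visual image review flags a hit and inhibition of aggregation exceeds 20%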;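 note: compound exposure lasted 3 days before fixation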;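 for nuclei count: percent of the per-plate median nuclei count of sample wells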). The settings on record: exon1htt(103Q)mCFP cell line, aggregate imaging, at 2 µM; inhibition of aggregation: stronger effect = higher value; nuclei count: measured here: cell count, toxicity.
The nature of assay [2]: inhibitors of E-selectin induction by TNFa, primary screen, imaging, HUVEC, immunofluorescence, MLSMR starter and 10KST1 sets (AID 487;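 active = visually confirmed hit in the image check and inhibition above 20%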;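 for inhibition: signal is fraction of cell area covered by stained E-selectin grains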;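 for nuclei count: 100% = median nuclei count of all wells on the same plate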). Particulars: HUVEC TNFalpha-induced E-selectin immunofluorescence imaging, at 2 µM; inhibition: stronger effect = higher value; nuclei count: measured here: cell number, toxicity.
The nature of assay [3]: DUSP6 inhibitors restoring Erk phosphorylation by chemical complementation, primary imaging in DUSP6-transfected HeLa (AID 609;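 active = compounds giving at least 50% inhibition in the cell-based MKP-3 phosphatase rescue imaging test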;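 for inhibition: phospho-Erk level distribution per well compared with pooled transfected vehicle control wells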). Particulars: HeLa MKP-3 transfected, phospho-Erk imaging KS statistic, at 10 µM, cells stimulated with TPA for 15 min.
The target of assay [4] is Dual specificity protein phosphatase 6 (Homo sapiens) (UniProt Q16828). The assay is described as above. The settings on record: HeLa MKP-3 transfected, phospho-Erk imaging KS statistic; at 10 µM; stronger effect = higher value; cells stimulated with TPA for 15 min.
Dual specificity protein phosphatase 6 (Homo sapiens), sequence (Q16828 whole entry, looked up): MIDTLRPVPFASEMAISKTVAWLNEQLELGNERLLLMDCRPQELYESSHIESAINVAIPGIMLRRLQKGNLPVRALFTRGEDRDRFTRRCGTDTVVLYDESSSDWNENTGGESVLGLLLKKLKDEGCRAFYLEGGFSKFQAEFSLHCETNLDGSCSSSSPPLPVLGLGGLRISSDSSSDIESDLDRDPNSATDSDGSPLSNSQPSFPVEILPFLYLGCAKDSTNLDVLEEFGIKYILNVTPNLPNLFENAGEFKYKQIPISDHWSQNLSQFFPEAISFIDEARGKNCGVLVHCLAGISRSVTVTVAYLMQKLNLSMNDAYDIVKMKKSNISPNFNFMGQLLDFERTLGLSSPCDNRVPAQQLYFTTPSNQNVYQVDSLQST
Assay [5] deals with Voltage-gated potassium channel subunit beta-2 (Rattus norvegicus) (UniProt P62483). In words: KvBeta enzyme negative modulators, primary screen, biochemical, NADPH fluorescence (AID 622;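 active = fluorescence slope higher than the sample average by over 3 SD, cut at about -0.22 in these data, passing the limit was not always enough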;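 note: slope of raw intensity against log time taken from 70 to 1610 s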). The settings on record: recombinant KvBeta, 4-cyanobenzaldehyde reduction, at 10 µM, stronger effect = higher value.
Voltage-gated potassium channel subunit beta-2 (Rattus norvegicus), sequence (P62483 whole entry, looked up): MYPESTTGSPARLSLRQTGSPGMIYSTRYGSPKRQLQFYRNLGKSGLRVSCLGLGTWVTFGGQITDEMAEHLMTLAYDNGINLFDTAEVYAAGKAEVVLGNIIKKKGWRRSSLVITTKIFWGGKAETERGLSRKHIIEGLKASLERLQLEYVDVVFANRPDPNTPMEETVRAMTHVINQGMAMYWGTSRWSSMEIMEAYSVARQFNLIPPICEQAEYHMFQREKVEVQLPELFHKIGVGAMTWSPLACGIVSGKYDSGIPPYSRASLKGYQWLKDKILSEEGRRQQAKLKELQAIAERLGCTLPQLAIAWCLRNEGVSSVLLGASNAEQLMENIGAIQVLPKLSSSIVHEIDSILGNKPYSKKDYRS
Assay [6] shares this target. In words: KvBeta positive modulators, primary screen, biochemical, NADPH fluorescence (AID 623;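 active = NADPH fluorescence slope more negative than the mean of all samples by about 3 SD, 99.7% confidence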;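 note: fluorescence intensity change per second fitted from 20 to 320 s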). The settings on record: Recombinant KvBeta, NADPH fluorescence decrease slope, 10 min; at 10 µM; stronger effect = lower value.
Assay [7] concerns the target Alpha-2C adrenergic receptor (Homo sapiens) (UniProt P18825). In words: modulators of alpha2C/GIRK thallium flux, primary screen, cell-based, HEK293 alpha2C/GIRK1/2 (AID 624;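 active = fluorescence slope after compound addition differing from the mean of all screened samples at 99.7% confidence, in either direction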;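 note: slope of fluorescence ratio to pre-addition baseline per second over 15 to 24 s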). Particulars: thallium flux BTC fluorescence, at 10 µM, actives lie on both sides.
A short description of assay [8]: inhibitors of larval lipid processing in zebrafish, primary screen, whole organism, PED6 fluorescence, gall bladder and intestine (AID 686;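 active = a full or partial loss of lipid-probe fluorescence in the fish gall bladder, intestine or both, judged by eye; inactive = no fluorescence loss, or compound toxic to the fish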;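 note: larvae 5 to 7 days old with five fish per well; signal comes from phospholipase A2 cleavage of quenched PED6 carried via bile; overnight exposure to compound and PED6 before scoring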). Particulars: Zebrafish larvae PED6 lipid processing, fluorescence scoring; screened at 20 µM (by protocol).
Assay [9] in a line: inhibitors of Chlamydomonas gravitaxis, primary screen, whole organism, Chlamydomonas reinhardtii, WT vs cilia-less mutant, absorbance, 96-well (AID 463189).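 Note: 0% = wild type cc124 cells in DMSO and 100% = ciliumless bld1 mutant cells.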 The settings on record: OD600 absorbance, 2 days, at 10 µM, stronger effect = higher value.
A short description of assay [10]: inhibitors of Sendai virus-induced IRF3 signaling, primary screen, TLR/RLR signaling modifier project, cell-based, Sendai virus stimulus, luciferase, 10K MLSCN set (AID 602276;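 active = inhibition at or above 50% at 10 µM; inactive = inhibition below 50%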;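 note: firefly luciferase from ISG56 promoter only with Renilla not read in this screen; 0% = Sendai virus plus DMSO and 100% = medium plus DMSO without virus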). The settings on record: HEK293 RL24 IRF3 luciferase reporter, at 10 µM, stronger effect = higher value. A general note: A reporter such as luciferase makes a cellular process visible.
A short description of assay [11]: inhibitors of poly I:C-induced TLR3 signaling, primary screen, cell-based, poly I:C stimulus, luciferase, 10K MLSCN set (AID 602277;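 active = inhibition of the reporter signal at or above 50%; inactive = inhibition below 50%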). Particulars: HEK293-TLR3 RL24 IRF3 luciferase reporter, at 10 µM, stronger effect = higher value.
Assay [12] concerns the target Muscarinic acetylcholine receptor M4 (Homo sapiens) (UniProt P08173). In words: compounds altering M4/GIRK thallium flux, either direction, primary screen, M4 allosteric agonist project, cell-based, HEK293 M4/GIRK, BTC-AM (AID 625;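 active = fluorescence slope after compound addition differing from the mean of all tested samples at 99.7% confidence, mostly higher but some lower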;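 note: thallium influx through GIRK channels coupled to M4 in HEK293 cells with BTC-AM dye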). The settings on record: at 10 µM, actives lie on both sides.
Setting [13] is: measured here: cell density z-score.
Setting [14] is: measured here: nuclear c-Myc green intensity z-score.
The mark [15] stands for this setting: measured here: nuclear pErk red intensity z-score, stronger effect = higher value.

A word on the inhibition: it is the relative decrease from the control value, in per cent.

Several values for one entry are separate records, joined by “and”; a condition that tells them apart may be missing. Equal values may be shown once. Activity calls are given as the source filed them.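 Rule for the calls, unless noted: active = inhibition at or above 50% relative to wild type and mutant plate controls; inactive = inhibition below 50%.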

Alpha-2C adrenergic receptor (Homo sapiens), sequence (P18825 whole entry, looked up): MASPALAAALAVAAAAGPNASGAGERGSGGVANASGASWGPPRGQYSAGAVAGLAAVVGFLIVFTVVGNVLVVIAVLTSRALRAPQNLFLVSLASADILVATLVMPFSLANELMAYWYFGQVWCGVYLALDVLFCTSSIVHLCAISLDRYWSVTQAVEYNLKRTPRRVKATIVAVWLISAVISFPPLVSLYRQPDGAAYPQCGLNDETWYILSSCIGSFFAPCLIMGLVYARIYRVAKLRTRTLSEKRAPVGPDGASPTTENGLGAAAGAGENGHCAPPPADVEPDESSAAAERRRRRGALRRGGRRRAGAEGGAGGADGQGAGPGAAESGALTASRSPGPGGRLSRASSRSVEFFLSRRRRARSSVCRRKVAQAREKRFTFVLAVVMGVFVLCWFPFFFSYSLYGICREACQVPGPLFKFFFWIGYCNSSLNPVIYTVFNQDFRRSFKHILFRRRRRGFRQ
Muscarinic acetylcholine receptor M4 (Homo sapiens), sequence (P08173 whole entry, looked up): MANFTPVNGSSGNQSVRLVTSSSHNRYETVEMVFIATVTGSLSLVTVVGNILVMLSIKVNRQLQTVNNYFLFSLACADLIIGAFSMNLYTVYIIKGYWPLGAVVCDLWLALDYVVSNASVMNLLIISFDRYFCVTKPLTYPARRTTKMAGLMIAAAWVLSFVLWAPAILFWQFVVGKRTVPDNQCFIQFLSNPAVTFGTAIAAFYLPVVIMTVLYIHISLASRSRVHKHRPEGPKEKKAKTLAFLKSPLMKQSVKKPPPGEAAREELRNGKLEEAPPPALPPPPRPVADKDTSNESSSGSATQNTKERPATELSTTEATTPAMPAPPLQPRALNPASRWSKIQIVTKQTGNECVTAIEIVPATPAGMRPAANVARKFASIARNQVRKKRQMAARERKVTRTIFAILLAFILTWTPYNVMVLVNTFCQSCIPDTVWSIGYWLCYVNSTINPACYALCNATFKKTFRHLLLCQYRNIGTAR

With `COc1cc2nc(N3CCN(C(=O)C4COc5ccccc5O4)CC3)nc(N)c2cc1OC` (stereo not given), the inhibition of aggregation in [1] was -4.2% (inactive). The nuclei count in assay [1] turned out to be 100%; in assay [2], 123%. Further, the inhibition in assay [2] was -103% (inactive); in assay [4] it was -0.493% (inactive); in [9] it was -6.99% (inactive) and 1.78% (inactive); in assay [10], 5.11% (inactive); in assay [11], 24.7% (inactive). Also, the z-score is 0.0825 in assay [3] (setting [13]), -0.753 in [3] (setting [14]) and -0.892 in assay [3] (setting [15]). Also, the fluorescence slope in assay [5] is -0.435 (inactive). Further, in assay [6], the NADPH fluorescence slope is -3.3e-05 (inactive). Besides, in assay [7], the slope is 0.00431 (inactive). In assay [8], the molecule was classed as inactive.

As to `CC(=O)[C@@]1(O)CC[C@H]2[C@@H]3C[C@H](C)C4=CC(=O)C=C[C@]4(C)[C@@]3(F)[C@@H](O)C[C@@]21C`, in assay [1], the inhibition of aggregation was 10.8% (inactive). Further, the nuclei count was found to be 60.1% in assay [1] and 121% in assay [2]. The inhibition in assay [2] is -32.9% (inactive); in [4], 7.39% (inactive); in assay [9], -2.25% (inactive); in [10], 13.2% (inactive); in assay [11], 38.7% (inactive). Besides, the z-score in assay [3] (setting [13]) was 0.696; in assay [3] (setting [14]), 0.132; in assay [3] (setting [15]) it was 1.25. Also, the fluorescence slope in assay [5] was -0.416 (inactive). Moreover, the NADPH fluorescence slope in assay [6] was -5e-05 (inactive). The slope in [7] was 0.0055 (inactive). The molecule was called inactive in [8].

Consider `COc1cc(NS(=O)(=O)c2ccc(N)cc2)ncn1`, for which the inhibition of aggregation in [1] is 15.6% (inactive). For the same molecule, the nuclei count in assay [1] was 100%; in assay [2] it was 109% and 156%. Also, the inhibition in assay [2] is -87.8% (inactive) and -123% (inactive); in [4], 12.4% (inactive) and -1.98% (inactive); in [9] it was 15.5% (inactive) and 12.3% (inactive); in assay [10], 6.56% (inactive); in assay [11] it was 32.2% (inactive). The z-score in [3] (setting [13]) is -0.758 and -0.797; in assay [3] (setting [14]), -0.381 and 0.601; in [3] (setting [15]), 1.83 and 0.0867. Further, the fluorescence slope in [5] was -0.448 (inactive) and -0.477 (inactive); in assay [12], 0.00587 (inactive). In addition, in assay [6], the NADPH fluorescence slope was -8.5e-05 (inactive) and -7.6e-05 (inactive). Moreover, the slope in [7] is 0.00452 (inactive). In assay [8], the result was inactive.

With `O=C1NC(=O)C(c2ccccc2)(c2ccccc2)N1`, the inhibition of aggregation in assay [1] was -21.7% (inactive). Also, the nuclei count in [1] was 101%; in [2] it was 102%. Also, the inhibition in assay [2] is 23.3% (inactive); in assay [4], 3.59% (inactive); in assay [9] it was 2.61% (inactive) and -21.3% (inactive); in assay [10] it was -7.98% (inactive); in assay [11] it was -7.53% (inactive). Also, the results for the z-score in assay [3] (setting [13]), in [3] (setting [14]) and in [3] (setting [15]) were 0.136, -0.248 and -1.03, respectively. In assay [5], the fluorescence slope is -0.471 (inactive). In assay [6], the NADPH fluorescence slope is 3.3e-05 (inactive). Moreover, the slope in [7] is 0.00448 (inactive). In addition, in [8], the call was inactive.

As to `CC(=O)OC[C@H]1O[C@@H](n2ncc(=O)[nH]c2=O)[C@H](OC(C)=O)[C@@H]1OC(C)=O`, the inhibition of aggregation in assay [1] is 14.3% (inactive). Besides, the figures for the nuclei count in [1] and in [2] were 77.3% and 116%, respectively. The inhibition in assay [2] is -22.1% (inactive); in assay [4], -0.828% (inactive); in assay [9] it was -10.6% (inactive); in [10], 13.3% (inactive); in assay [11] it was -14.5% (inactive). Besides, the values for the z-score in assay [3] (setting [13]), in assay [3] (setting [14]) and in assay [3] (setting [15]) were 1.58, -1.02 and 0.322, respectively. Besides, the fluorescence slope in assay [5] was -0.468 (inactive). Also, the NADPH fluorescence slope in [6] is -5.4e-05 (inactive). In addition, the slope in assay [7] was 0.0044 (inactive).

For `O=C(O)CCC(=O)Nc1ccc(S(=O)(=O)Nc2nccs2)cc1`, the inhibition of aggregation in assay [1] is -13.3% (inactive). In addition, the figures for the nuclei count in assay [1] and in assay [2] were 93.6% and 110%, respectively. The inhibition in assay [2] is -59.2% (inactive); in assay [4], 1.38% (inactive); in assay [9] it was 5.01% (inactive); in assay [10], 21.6% (inactive); in [11], 37.7% (inactive). Besides, the z-score in assay [3] (setting [13]) was -1.01; in assay [3] (setting [14]), 2.12; in [3] (setting [15]), 1.88. Further, the fluorescence slope in assay [5] is -0.504 (inactive). Also, the NADPH fluorescence slope in assay [6] is -5.7e-05 (inactive). In addition, the slope in assay [7] was 0.00423 (inactive). In assay [8], the molecule was classed as inactive.

In the case of `CN1Cc2c(N)cccc2C(c2ccccc2)C1` (stereo not given), in [1], the inhibition of aggregation was 5.1% (inactive). Also, the nuclei count in [1] came out at 95.3%; in [2], 131%. The inhibition was -73% (inactive) in assay [2]; 3.45% (inactive) in assay [4]; 70.5% (active) and 60.3% (active) in assay [9]; 9.51% (inactive) in assay [10]; 22.5% (inactive) in assay [11]. The z-score in [3] (setting [13]) was -0.942; in [3] (setting [14]), 0.0925; in assay [3] (setting [15]), 1.7. Moreover, the fluorescence slope in assay [5] is -0.505 (inactive). The NADPH fluorescence slope in [6] was -5.7e-05 (inactive). Also, the slope in assay [7] is 0.00524 (inactive). In addition, the molecule was called inactive in assay [8].

Turning to `O=C1CCc2cc(OCCCCc3nnnn3C3CCCCC3)ccc2N1`, the inhibition of aggregation in assay [1] was 14.7% (inactive). The figures for the nuclei count in assay [1] and in [2] were 106% and 136%, respectively. The inhibition was -114% (inactive) in assay [2]; 27.1% (inactive) in [4]; 3.02% (inactive) and 2.15% (inactive) in assay [9]; -3.33% (inactive) in assay [10]; 20.5% (inactive) in [11]. Moreover, the z-score was 0.404 in assay [3] (setting [13]), -0.117 in [3] (setting [14]) and -0.524 in assay [3] (setting [15]). Further, the fluorescence slope in assay [5] is -0.456 (inactive). For the same molecule, the NADPH fluorescence slope in [6] was -6.4e-05 (inactive). Also, in assay [7], the slope is 0.00334 (inactive). Also, the molecule was classed as inactive in [8].

In the case of `CC(=O)[C@H]1CC[C@H]2[C@@H]3CCC4=CC(=O)CC[C@]4(C)[C@H]3CC[C@]12C`, the inhibition of aggregation in assay [1] was -5.3% (inactive). The nuclei count in assay [1] is 74.7%; in assay [2], 125%. Also, the inhibition in [2] is -153% (inactive); in assay [4] it was -0.493% (inactive); in [9] it was 2.24% (inactive) and 8.52% (inactive); in [10] it was 3.73% (inactive); in assay [11] it was 31.6% (inactive). Also, the results for the z-score in [3] (setting [13]), in assay [3] (setting [14]) and in assay [3] (setting [15]) were -0.82, -0.521 and -0.268, respectively. Further, the fluorescence slope in assay [5] was -0.446 (inactive). In [6], the NADPH fluorescence slope was -4.8e-05 (inactive). Further, in assay [7], the slope is 0.00331 (inactive). Moreover, the call in [8] was inactive.

As to `CC1(C)O[C@@H]2C[C@H]3[C@@H]4CCC5=CC(=O)C=C[C@]5(C)[C@@]4(F)[C@@H](O)C[C@]3(C)[C@]2(C(=O)CO)O1`, the inhibition of aggregation in assay [1] was -6.5% (inactive). In addition, the nuclei count amounted to 62.6% in assay [1] and 116% in assay [2]. Also, the inhibition is -115% (inactive) in assay [2]; -2.46% (inactive) in assay [4]; -13.3% (inactive) in assay [9]; -3.36% (inactive) in assay [10]; 10.8% (inactive) in assay [11]. The results for the z-score in assay [3] (setting [13]), in [3] (setting [14]) and in assay [3] (setting [15]) were 0.696, -0.511 and -0.313, respectively. In addition, the fluorescence slope in assay [5] was -0.515 (inactive). Besides, the NADPH fluorescence slope in [6] was -2.4e-05 (inactive). For the same molecule, the slope in assay [7] is 0.00512 (inactive). In addition, the molecule was called inactive in assay [8].

Regarding `Cc1cccc(Nc2ccccc2C(=O)O)c1C`, in [1], the inhibition of aggregation is -13.5% (inactive). Moreover, the nuclei count is 100% in assay [1] and 118% in assay [2]. Moreover, the inhibition in assay [2] was -91.2% (inactive); in [4], 19% (inactive); in assay [9], 25.5% (inactive); in [10], 8.41% (inactive); in assay [11], 14% (inactive). Moreover, the values for the z-score in assay [3] (setting [13]), in [3] (setting [14]) and in assay [3] (setting [15]) were -1.12, 0.675 and -0.849, respectively. For the same molecule, the fluorescence slope in assay [5] is -0.511 (inactive). In [6], the NADPH fluorescence slope is -5.8e-05 (inactive). Further, the slope in [7] was 0.00454 (inactive). The molecule was called inactive in assay [8].
